We go through nine compounds from PubChem BioAssay (NCI).

Values joined by “and” are separate entries in the source; they are usually repeats but may differ in a detail not shown here. Equal values may be shown once. Compounds without any hit were thinned out: in the full panel of roughly 83,000, 20% have a hit.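 Interpretation: 100, growth as untreated; towards 0, rising growth inhibition; 0, no net growth; 0 to -100, cell death. Compounds scoring below 10 were considered active.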 Active and inactive are the calls of the source.

Holding throughout (test): NCI-60 one-dose screen, 48 h (100 = growth as untreated, 0 = no growth, -100 = all killed)
What all share (conditions): 10 µM unless noted

Assay [1] relates to NCI-H23 lung.
In assay [2] the test system is NCI-H226 lung.
Assay [3] concerns NCI-H322M lung.
The test system of assay [4] is HOP-62 NSCLC.
The test system of assay [5] is NCI-H460 lung.
For assay [6], the system named is HOP-92 NSCLC.
The subject of assay [7] is NCI-H522 lung.
In assay [8] the test system is 786-0 renal.
The subject of assay [9] is COLO 205 colon.
Assay [10] has as its system DU-145 prostate.
The test system of assay [11] is K-562 leukemia.
In assay [12] the test system is MALME-3M melanoma.
Assay [13] concerns MDA-MB-231 breast.
In assay [14] the test system is RXF 393 renal.
The test system of assay [15] is SF-268 CNS.
Assay [16] concerns SF-295 CNS.
The subject of assay [17] is SF-539 CNS.
Assay [18] has as its system UACC-257 melanoma.
In assay [19] the test system is M14 melanoma.
Assay [20] concerns A549/ATCC NSCLC.

Turning to `CC(C)(C)c1ccc(O)c(CNC2CCCCC2)c1`, the growth is 96.6% (inactive) and 90.8% (inactive) in assay [1]; 96.5% (inactive) and 81.2% (inactive) in [2]; 97.6% (inactive) and 100% (inactive) in [3]; 119% (inactive) and 88.9% (inactive) in assay [4]; 103% (inactive) and 93.6% (inactive) in assay [5]; 72.4% (inactive) and 84.3% (inactive) in [6]. Moreover, the growth in assay [7] is 102% (inactive) and 84.8% (inactive); in assay [8], 96.1% (inactive) and 80.4% (inactive); in assay [9] it was 9.74% (active) and 107% (inactive); in [10], 130% (inactive) and 108% (inactive); in assay [11], 48.7% (inactive) and 75.4% (inactive); in assay [12], 115% (inactive) and 97.9% (inactive). Further, the growth was 101% (inactive) and 97.2% (inactive) in [13]; 96.5% (inactive) and 59.5% (inactive) in assay [14]; 114% (inactive) and 96.8% (inactive) in [15]; 104% (inactive) in assay [16]; 114% (inactive) and 95.6% (inactive) in [17]; 108% (inactive) and 95.2% (inactive) in assay [18]. The growth in [19] is 87.1% (inactive) and 101% (inactive).
On to `Cc1nn(-c2ccccc2)nc1C(=O)Nc1ccccc1C(=O)NCC1CC1`, for which the growth in assay [1] was 102% (inactive) and 77.6% (inactive); in assay [3] it was 111% (inactive) and 76.7% (inactive); in [4], 96.7% (inactive) and 46.1% (inactive); in assay [5] it was 94.3% (inactive) and 26.8% (inactive); in [6], 75.8% (inactive); in assay [7], 91.9% (inactive). Moreover, the growth in [20] is 67.8% (inactive) and 38.7% (inactive); in assay [8], 110% (inactive) and 35.1% (inactive); in assay [9] it was 95.3% (inactive) and 52.8% (inactive); in [10], 109% (inactive) and 62.6% (inactive); in assay [11] it was 91.4% (inactive) and 44.3% (inactive); in assay [12] it was 135% (inactive) and 97% (inactive). The growth is 79.8% (inactive) and 23.6% (inactive) in assay [13]; 105% (inactive) and 77.4% (inactive) in assay [14]; 123% (inactive) and 91% (inactive) in [15]; 114% (inactive) and 59.5% (inactive) in [16]; 88.8% (inactive) and 30.9% (inactive) in assay [17]; 111% (inactive) in [18]. Further, the growth in assay [19] was 105% (inactive) and 81.8% (inactive).
With `CN(C)c1ccc(C(Cc2ccc3ccccc3n2)Cc2ccc3ccccc3n2)cc1`, the growth is 38.6% (inactive) and 65.5% (inactive) in [1]; 66.9% (inactive) and 86% (inactive) in [3]; 70.9% (inactive) and 84.4% (inactive) in assay [4]; 26.5% (inactive) and 73.7% (inactive) in [5]; -4.12% (active) and 50.7% (inactive) in assay [6]; 45.3% (inactive) and 90.3% (inactive) in [7]. Moreover, the growth was 45% (inactive) and 91.1% (inactive) in assay [20]; 31.4% (inactive) and 90.9% (inactive) in assay [8]; 43.5% (inactive) in assay [9]; 81.9% (inactive) in assay [10]; 29.8% (inactive) and 85.6% (inactive) in [11]; 64.8% (inactive) and 106% (inactive) in [12]. Also, the growth is 58.2% (inactive) and 64% (inactive) in assay [13]; 73.6% (inactive) and 85.5% (inactive) in [14]; 68.3% (inactive) and 95.3% (inactive) in [15]; 24.7% (inactive) and 64.9% (inactive) in assay [16]; 67.6% (inactive) and 106% (inactive) in assay [17]; 32.4% (inactive) and 99% (inactive) in assay [18]. For the same compound, the growth in [19] is 27.2% (inactive) and 75.5% (inactive).
In the case of `Cc1n[nH]c(=O)n(/N=C\c2c[nH]c3ccccc23)c1=O`, the growth was 102% (inactive) in assay [1]; 94.2% (inactive) in assay [3]; 96.1% (inactive) in assay [4]; 107% (inactive) in assay [5]; 84.2% (inactive) in assay [6]; 94.1% (inactive) in [7]. Further, the growth in [20] was 93.1% (inactive); in assay [8], 123% (inactive); in [9] it was 104% (inactive); in assay [10] it was 118% (inactive); in assay [11], 93.7% (inactive); in assay [12], 97% (inactive). The growth was 123% (inactive) in assay [13]; 96.3% (inactive) in assay [14]; 99.6% (inactive) in assay [15]; 102% (inactive) in [16]; 104% (inactive) in assay [17]; 104% (inactive) in assay [18]. Further, the growth in assay [19] was 121% (inactive).
`CN(C)CCCN1c2ccccc2Sc2ccc(Cl)cc21`: the growth in assay [1] was 90.4% (inactive) and 112% (inactive) and 111% (inactive); in assay [3] it was 77.4% (inactive) and 105% (inactive) and 71% (inactive); in [4], 77.1% (inactive) and 107% (inactive) and 95.2% (inactive); in assay [5], 101% (inactive) and 105% (inactive) and 100% (inactive); in assay [6], 47.1% (inactive) and 99.2% (inactive); in [7], 72.3% (inactive) and 97.6% (inactive). Further, the growth in [20] is 103% (inactive) and 94.4% (inactive); in assay [8], 68% (inactive) and 106% (inactive) and 81.9% (inactive); in [9], 50.5% (inactive) and 102% (inactive) and 67.9% (inactive); in assay [10], 101% (inactive) and 113% (inactive) and 111% (inactive); in assay [11] it was 51.6% (inactive) and 120% (inactive) and 58.2% (inactive); in assay [12] it was 90.2% (inactive) and 111% (inactive) and 76.7% (inactive). Further, the growth in [13] was 67.7% (inactive) and 108% (inactive) and 72.3% (inactive); in [14], 52% (inactive) and 84.6% (inactive) and 82% (inactive); in assay [15], 83% (inactive) and 104% (inactive) and 83.6% (inactive); in assay [16], 95.3% (inactive) and 160% (inactive) and 81% (inactive); in assay [17], 90.5% (inactive) and 98.8% (inactive) and 88.8% (inactive); in assay [18], 78% (inactive) and 106% (inactive) and 115% (inactive). The growth in assay [19] is 31% (inactive) and 102% (inactive) and 81% (inactive).
Regarding `O=C(Oc1cccc(OC(=O)c2ccccc2)c1)c1ccccc1`, the growth was 94.6% (inactive) and 106% (inactive) in assay [1]; 102% (inactive) and 100% (inactive) in assay [2]; 101% (inactive) and 97.8% (inactive) in assay [3]; 90.5% (inactive) and 90% (inactive) in assay [4]; 107% (inactive) and 94.2% (inactive) in [5]; 108% (inactive) in assay [7]. Further, the growth in assay [20] was 57.7% (inactive) and 98.9% (inactive); in assay [8] it was 90% (inactive) and 95.8% (inactive); in [9], 101% (inactive) and 104% (inactive); in assay [10] it was 111% (inactive) and 105% (inactive); in [11], 79.3% (inactive) and 88.5% (inactive); in [12] it was 119% (inactive) and 110% (inactive). Besides, the growth in assay [13] is 96.2% (inactive) and 107% (inactive); in [14], 121% (inactive); in assay [15], 92% (inactive) and 94.7% (inactive); in assay [16], 103% (inactive) and 99% (inactive); in [17] it was 96.8% (inactive) and 96.1% (inactive); in assay [18], 111% (inactive). Moreover, the growth in [19] is 116% (inactive) and 99.4% (inactive).
For the compound `CCCCCCCCCCCCCCCCOc1ccc(C)cc1`, the growth in [1] was 98.2% (inactive); in [2], 107% (inactive); in assay [3], 111% (inactive); in assay [5], 114% (inactive); in [7] it was 104% (inactive); in assay [20], 102% (inactive). For the same compound, the growth in assay [8] was 107% (inactive); in assay [9] it was 111% (inactive); in assay [10] it was 110% (inactive); in assay [11], 108% (inactive); in [12], 103% (inactive); in [13], 100% (inactive). Further, the growth was 118% (inactive) in [14]; 114% (inactive) in assay [15]; 93.2% (inactive) in [17]; 111% (inactive) in [18]; 111% (inactive) in assay [19].
For `Oc1ccccc1/C=N\NC(=S)N/N=C/c1ccccc1O`, the growth in assay [1] was 62.6% (inactive) and 58.7% (inactive); in assay [2], 68.1% (inactive) and 43.4% (inactive); in assay [3], 24.8% (inactive) and 29.7% (inactive); in assay [4] it was 48.9% (inactive) and 71.5% (inactive); in [5] it was 19.5% (inactive) and 12.5% (inactive); in assay [7], 31% (inactive) and 2.87% (active). Further, the growth was 32.4% (inactive) in assay [20]; 29% (inactive) and 27.1% (inactive) in assay [8]; 65.6% (inactive) and 48.7% (inactive) in assay [9]; 55% (inactive) and 44.6% (inactive) in assay [10]; 26% (inactive) in [11]; 39.6% (inactive) and 42.9% (inactive) in [12]. Moreover, the growth in [13] is 55% (inactive) and 44.2% (inactive); in [14] it was 80.7% (inactive) and 63.9% (inactive); in assay [15], 50% (inactive) and 37% (inactive); in assay [16], 22.4% (inactive) and 30.6% (inactive); in assay [17], 45.4% (inactive) and 23.2% (inactive); in [18], 40.3% (inactive) and 34.2% (inactive). In addition, the growth in [19] was 24.4% (inactive) and 24.5% (inactive).
Regarding `CCCCCCCCCCCCOc1ccccc1C=O`, the growth in assay [1] is 100% (inactive); in [2], 95.4% (inactive); in assay [3], 114% (inactive); in assay [4] it was 85.3% (inactive); in assay [5], 102% (inactive); in assay [7] it was 91.3% (inactive). The growth was 93.3% (inactive) in assay [20]; 109% (inactive) in assay [8]; 109% (inactive) in assay [9]; 111% (inactive) in assay [10]; 83.7% (inactive) in [11]; 102% (inactive) in assay [13]. The growth in assay [14] was 110% (inactive); in assay [15], 97.5% (inactive); in [16] it was 99% (inactive); in [17], 102% (inactive); in assay [18], 96.8% (inactive); in [19], 101% (inactive).
